Assay outcomes: PubChem, Small Molecule Screening Facility, UW Madison
Shown is part of a subset that was picked to be rich in hits.
RMI FANCM FP: RMI-FANCM interaction inhibition. Fluorescence polarization, RMI core complex with F-MM2 peptide; active compounds read low. FP signal (polarization) at 33 µM. hit rate 0.58% among 70,000. AID 1159607; in the data active = FP signal below about 40
Each line names hits and unclear results; the compound was inactive in the other large screens; ! = not active in a repeat.

CCN1CCCc2cc(CCNC(=O)c3ccc(Br)o3)ccc21	none
Cc1ccc(NC(NC(=O)c2ccccc2)C(=O)c2ccccc2)cc1C (stereo not drawn)	none
N/C(CC(=O)Nc1ccc(F)c(F)c1F)=N/O	RMI FANCM FP 35
COC(=O)Cn1c(=NC(=O)c2ccc(Br)s2)sc2cc(F)ccc21	none
CCN(Cc1ccccc1)C(=O)CCN1C(=O)/C(=C\c2ccco2)SC1=S	RMI FANCM FP 22
COC(=O)Cn1c(=NC(=O)c2ccc(F)cc2)sc2cc(OC)ccc21	RMI FANCM FP 28
O=C(Oc1ccc(CC/C=C/CCc2ccc(OC(=O)c3ccccc3)cc2)cc1)c1ccccc1	none
O=C(CCCSc1ccccc1)Nc1ccc([N+](=O)[O-])cc1	none
Nc1c(S(=O)(=O)c2cccs2)c2nc3ccccc3nc2n1Cc1ccco1	RMI FANCM FP 12
O=C(CSc1ncnc2[nH]ncc12)Nc1nc(-c2ccco2)c(-c2ccco2)s1	RMI FANCM FP -3
CCN1C(=O)C(C)(C)COc2cc(NS(=O)(=O)c3ccc(F)cc3C)ccc21	none
COc1cc(NS(=O)(=O)c2ccc3ccccc3c2)ccc1N1CCCCC1=O	none
Cc1nn(C(=O)c2cccs2)c(C)c1S(=O)(=O)N1CCOCC1	none
CCOC(=O)N1CCc2c(sc(NC(=O)c3cccc(C)c3)c2C(N)=O)C1	none
CC(C)(C)NCC(O)COc1cccc2c1C[C@H](O)[C@H](O)C2 (stereo partly drawn)	RMI FANCM FP -57!
COc1cc(-c2nnc(NC(=O)c3ccccc3F)o2)cc(OC)c1OC	none
O=S(=O)(N/N=C\c1cc(Br)ccc1O)c1ccccc1	none
O=C(NC(=O)c1c(Cl)cccc1Cl)Nc1ccccc1C(=O)NCC1CC1	none
O=C(Nc1ccc(SCCN2CCOCC2)nn1)C1CC1	none
Cc1cc(C)n(-c2nc(C)c(C)c(=O)n2CC(N)=O)n1	none
N#Cc1c(N)sc2c1CCC2	none
CN(C)c1ccc(/C=C/C#N)cc1	none
CC(/C=C1\NC(=O)N(CC(=O)Nc2cccc(C)c2)C1=O)=C\c1ccccc1	none
Cc1ccc2oc(=O)cc(CN3CCOCC3)c2c1	none
O=C(NCCn1ncccc1=O)Nc1ccc(F)c(F)c1	none
O=C(c1ccc(Br)o1)N1CCOCC1	none
O=S(=O)(Nc1ccc(N2CCCCS2(=O)=O)cc1)c1cccc2ccccc12	none
O=C(Cc1ccc([N+](=O)[O-])cc1)N/N=C\c1cn(-c2ccccc2)nc1-c1ccccc1	none
O=C(CSc1nc2c(c(=O)n1-c1ccc([N+](=O)[O-])cc1)SCC2)N1CCCc2ccccc21	RMI FANCM FP 24
O=[N+]([O-])c1ccc(-c2nn(-c3ccccc3)cc2/C=N/n2c(-c3cccs3)n[nH]c2=S)cc1	RMI FANCM FP 12
C/C=C/c1ccc(Oc2nnc(-c3ccc(F)cc3)c3ccccc23)c(OC)c1	none
O=C1c2ccccc2C(=O)c2cc(S(=O)(=O)N(Cc3ccccc3)c3ccccc3)ccc21	none
COC(=O)c1ccc2nc(NC(=O)c3cc(-c4cccs4)nc4ccccc34)sc2c1	none
COC(=O)Nc1ccc(S(=O)(=O)Nc2ccccc2OC)cc1	none
O=C(Nc1cnc2ccccc2c1)C1CCN(c2ccc(-c3ccco3)nn2)CC1	RMI FANCM FP 26
O=C(Nc1cccc(Cl)c1)c1ccc(Br)o1	none
O=C(CCCSc1ccc(NC(=O)C2CC2)nn1)NCCc1ccccc1	none
O=C(COc1ccc(S(=O)(=O)Nc2ccccc2)cc1Cl)c1ccccc1	none
CCN1CCCc2cc(CCNC(=O)NC(C)(C)C)ccc21	none
COc1ccccc1OCC(O)CNC(C)(C)C (stereo not drawn)	none
CCn1ccc(C(=O)Nc2nc3c(s2)COc2ccccc2-3)n1	none
O=C(Nc1ccc(F)c(F)c1)c1ccc(=O)n(Cc2cccc(Cl)c2)c1	none
CC(C)(C)C(=O)Nc1sc2c(c1C#N)CCCC2	none
O=C(NC(=O)c1csc([N+](=O)[O-])c1)NN1CCOCC1	none
COc1ccc(-c2cc3ccc4c(c3oc2=O)CN(CC2CCCO2)CO4)cc1OC (stereo not drawn)	none
O=C(Nc1nc(-c2ccc(Br)s2)cs1)c1ccc2ncsc2c1	RMI FANCM FP 26
O=C(Oc1ccc(NS(=O)(=O)c2ccc3ccccc3c2)cc1Cl)c1ccccc1	RMI FANCM FP 29
O=C(Nc1ccc(F)c(Cl)c1)C1CCN(c2ccc(-c3ccco3)nn2)CC1	none
COC(=O)CCn1c(=O)c2c(nc3n(-c4ccc(OC)c(Cl)c4)c(C)cn23)n(C)c1=O	none
COc1cccc2cc(C(=O)Nc3nnc(-c4cc(C)nn4C)o3)oc12	none
O=[N+]([O-])c1ccc(SCCOS(=O)(=O)c2cccc(C(F)(F)F)c2)c2nonc12	none
CC(C)(C)NC(=S)N/N=C\c1ccccc1O	none
Nc1nc(SCc2ccccn2)[nH]c(=O)c1NC(=O)c1ccc(F)c(F)c1	none
NC(CO)C(=O)NNCc1ccc(O)c(O)c1O (stereo not drawn)	RMI FANCM FP -13!
O=C(Nc1cccc(C(F)(F)F)c1)OCCSc1ccc([N+](=O)[O-])c2nonc12	RMI FANCM FP 7
Fc1ccc2ncc(-c3ccc(Br)s3)nc2c1	RMI FANCM FP 9
CCOc1ccc(N=C2NC(=O)S/C2=C\C=C\c2ccccc2)cc1	none
O=C(c1ccc(S(=O)(=O)N2CCOCC2)cc1)N1CCN(CCN2C(=O)c3cccc4cccc(c34)C2=O)CC1	none
C=C1CC2CC(=O)CC(C1)C2	none
CCOC(=O)c1sc(NC(=O)C2CC2)nc1-c1ccccc1	none
O=C(NCCc1ccccc1)c1nnc(-c2ccccc2)o1	none
CN1C(=O)c2cccc(NC(=O)c3ccc(Cl)cc3Cl)c2C1=O	none
O=C(CS(=O)(=O)c1ccc(Cl)cc1)Nc1ccc(F)c(F)c1F	none
C=CCn1c(N)c(S(=O)(=O)c2ccc(Cl)cc2)c2nc3ccccc3nc21	none
CCc1nnc(NC(=O)CCN2C(=O)/C(=C\c3ccco3)SC2=S)s1	none
O=C(Nc1cccc2c1CCCC2)c1cnc2n(c1=O)CCS2	none
CC12COC3(C#N)CC1CCC32C (stereo not drawn)	none
COCCCN1COc2ccc3cc(-c4cc(OC)ccc4OC)c(=O)oc3c2C1	RMI FANCM FP 35
O=C(NNc1c(Cl)cccc1Cl)NC(=O)c1csc([N+](=O)[O-])c1	none
O=C(NC(=S)N1CCN(c2ccc(F)cc2)CC1)c1ccccc1	none
Cc1ccc(Nc2n[nH]nc2C(=O)Nc2cccc(C)c2C)cc1	none
CCN1CCN(c2ncnc3scc(-c4ccc(F)cc4)c23)CC1	none
CCSc1nnc(NC(=O)CSc2ncnc3c2cnn3-c2ccccc2)s1	none
